Measurements from PubChem BioAssay (NCI).
The panel holds about 79,000 compounds, 15% with a hit somewhere; the sample as a whole holds those more often. Calls of active or inactive are those of the source. Cut-off read from the data, not from the text of the source: active = growth inhibition above about 70%; inactive = the rest.

Experiments:
[1] = NCI Yeast Anticancer Drug Screen. Data for the mec2-1 strain (AID 157); conditions: S. cerevisiae mec2-1 strain, stronger effect = higher value
Procedure, shortened: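 mec2-1 yeast strain, carrying an alteration in DNA damage repair or cell cycle control, was exposed to compounds; growth inhibition was measured relative to vehicle-treated controls.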

[2] = NCI Yeast Anticancer Drug Screen. Data for the rad14 strain (AID 159);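 note: 0% = growth of vehicle-treated control cultures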; conditions: S. cerevisiae rad14 strain growth inhibition, stronger effect = higher value
Procedure, shortened: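 A mutant yeast strain defective in DNA damage repair is treated with compound; inhibition of its growth is scored against untreated, vehicle-exposed cultures.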

[3] = NCI Yeast Anticancer Drug Screen. Data for the sgs1 mgt1 strain (AID 161);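 note: 0% = growth of cultures given vehicle only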; conditions: S. cerevisiae sgs1 mgt1 strain, stronger effect = higher value
Procedure, shortened: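 This yeast growth screen uses a strain with defined DNA-repair lesions; compound-treated growth is compared with vehicle-treated growth.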

[4] = NCI Yeast Anticancer Drug Screen. Data for the CLN2oe strain (AID 163);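 note: 0% = growth of vehicle-only control cultures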; conditions: S. cerevisiae CLN2oe strain, stronger effect = higher value
Procedure, shortened: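 Yeast cells carrying a defined cell-cycle control alteration were exposed to test compounds. Growth inhibition was scored against vehicle-treated control cultures.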

[5] = NCI Yeast Anticancer Drug Screen. Data for the cln2 rad14 strain (AID 165);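 note: 0% = growth equal to vehicle treated cultures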; conditions: S. cerevisiae cln2 rad14 strain, stronger effect = higher value
Procedure, shortened: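 Yeast carrying cln2 and rad14 alterations (cell cycle control and DNA damage repair) were exposed to compounds. Growth inhibition was measured against vehicle-treated controls.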

[6] = NCI Yeast Anticancer Drug Screen. Data for the bub3 strain (AID 167); conditions: S. cerevisiae bub3 mutant strain, stronger effect = higher value
Procedure, shortened: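 Steps: expose the mutant yeast strain to compound; grow alongside vehicle-treated cultures; measure growth; express inhibition against the vehicle cultures.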

[7] = NCI Yeast Anticancer Drug Screen. Data for the wt2 strain (AID 169);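 note: 0% = growth of vehicle-treated yeast cultures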; conditions: S. cerevisiae wt2 strain growth inhibition, stronger effect = higher value
Procedure, shortened: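 Yeast cells were exposed to test compounds, and growth inhibition was measured relative to vehicle-treated controls.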

[8] = NCI Yeast Anticancer Drug Screen. Data for the mlh1 strain (AID 171);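 note: 0% = growth of vehicle-treated control cultures of the same strain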; conditions: S. cerevisiae mlh1 strain growth inhibition, stronger effect = higher value
Procedure, shortened: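 Yeast carrying a defined genetic alteration in DNA damage repair or cell cycle control were exposed to test compounds. Growth inhibition was measured relative to vehicle-treated controls.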

[9] = NCI Yeast Anticancer Drug Screen. Data for the sgs1 strain (AID 173);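 note: 0% = growth of vehicle-only control cultures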; conditions: S. cerevisiae sgs1 mutant, stronger effect = higher value
Procedure, shortened: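 Yeast mutant strains carrying defined defects in DNA damage repair or cell cycle control were exposed to test compounds. Growth inhibition was scored against vehicle-treated controls.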

[10] = NCI Yeast Anticancer Drug Screen. Data for the mlh1 rad18 strain (AID 175); conditions: S. cerevisiae mlh1 rad18 strain growth inhibition, stronger effect = higher value
Procedure, shortened: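 Growth inhibition of the yeast strain was measured after compound exposure and expressed relative to vehicle-treated controls. The strain carries defined defects in DNA damage repair.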

[11] = NCI Yeast Anticancer Drug Screen. Data for the rad18 strain (AID 177); conditions: S. cerevisiae rad18 mutant growth inhibition, stronger effect = higher value
Procedure, shortened: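 Yeast carrying a defined DNA damage repair alteration were exposed to compounds. Growth inhibition was expressed relative to vehicle-treated controls.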

[12] = NCI Yeast Anticancer Drug Screen. Data for the rad52 strain (AID 147);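 note: 0% = growth of vehicle-treated control cultures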; conditions: S. cerevisiae rad52 mutant growth inhibition, stronger effect = higher value
Procedure, shortened: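 Yeast strain carrying a DNA damage repair alteration was exposed to test compounds. Growth inhibition was measured relative to vehicle-treated controls.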

[13] = NCI Yeast Anticancer Drug Screen. Data for the wt1 strain (AID 149);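 note: 0% = growth of vehicle-treated wt1 cultures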; conditions: S. cerevisiae wt1 strain (SPY 50644) growth inhibition, stronger effect = higher value
Procedure, shortened: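 Compounds are added to wt1 yeast cultures. Growth is then measured. Inhibition is expressed relative to vehicle-treated controls.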

[14] = NCI Yeast Anticancer Drug Screen. Data for the rad50EPP+ strain (AID 151);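 note: 0% = growth of vehicle-treated control cultures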; conditions: S. cerevisiae rad50 mutant strain, stronger effect = higher value
Procedure, shortened: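 Yeast strain carrying rad50 alteration (rad50EPP+) exposed to compounds; growth inhibition measured relative to vehicle-treated controls.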

[15] = NCI Yeast Anticancer Drug Screen. Data for the mgt1 strain (AID 153); conditions: S. cerevisiae mgt1 mutant growth inhibition, stronger effect = higher value
Procedure, shortened: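 Yeast mgt1 strain (DNA repair/cell-cycle alteration panel) exposed to compounds; growth inhibition measured relative to vehicle-treated controls.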

[16] = NCI Yeast Anticancer Drug Screen. Data for the rad50 strain (AID 155);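 note: 0% = growth of vehicle-only cultures of the same strain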; conditions: S. cerevisiae rad50 strain growth inhibition, stronger effect = higher value
Procedure, shortened: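 Inhibition values express reduced yeast growth in compound-treated cultures relative to vehicle-treated controls.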

[17] = at 5.0 µM (retest, dose inferred, filed as 0.5)
[18] = at 50.0 µM (retest, dose inferred, filed as 5.0)

Measured: growth inhibition

CC1CCC2(NC1)OC1CC3C4CCC5CC(OC6OC(CO)C(OC7OC(CO)C(O)C(OC8OCC(O)C(O)C8O)C7OC7OC(CO)C(O)C(O)C7O)C(O)C6O)CCC5(C)C4CCC3(C)C1C2C (stereo unspecified)
active: [1]; [18] 97% | [2]; at 100.0 µM 77% | [3]; [18] 93% | [6]; [18] 74% | [7]; at 100.0 µM 99% | [8]; at 100.0 µM 90% | [10]; [18] 97% | [10]; at 50.0 µM 87.6%
inactive: [1]; [17] 13% | [1]; at 11.0 µM -15% | [1]; at 33.0 µM 2% | [1]; at 50.0 µM 6.1% | [1]; at 100.0 µM 14% | [2]; at 1.2 µM 18% | [2]; at 3.7 µM 6% | [2]; at 11.0 µM -5% | [2]; at 33.0 µM -18% | [3]; [17] 1% | [3]; at 50.0 µM -24.1% | [4]; at 1.2 µM -15% | [4]; at 3.7 µM -14% | [4]; at 11.0 µM -10% | [4]; at 33.0 µM -4% | [4]; at 100.0 µM 46% | [5]; [17] -19% | [5]; [18] 68% | [5]; at 50.0 µM 28.8% | [6]; at 1.2 µM 0% | [6]; at 3.7 µM -19% | [6]; [17] 10% | [6]; at 11.0 µM -27% | [6]; at 33.0 µM -10% | [6]; at 50.0 µM 11.1% | [6]; at 100.0 µM 45% | [7]; at 1.2 µM -7% | [7]; at 3.7 µM -20% | [7]; at 11.0 µM -22% | [7]; at 33.0 µM -11% | [8]; at 1.2 µM -4% | [8]; at 3.7 µM -5% | [8]; at 11.0 µM -8% | [8]; at 33.0 µM -12% | [9]; at 1.2 µM 2% | [9]; at 3.7 µM 0% | [9]; at 11.0 µM 2% | [9]; at 33.0 µM -4% | [9]; at 100.0 µM 61% | [10]; [17] 59% | [11]; at 1.2 µM 4% | [11]; at 3.7 µM -19% | [11]; at 11.0 µM -14% | [11]; at 33.0 µM -25% | [11]; at 100.0 µM 61%

CCCN(CCC)c1c([N+](=O)[O-])cc(S(N)(=O)=O)cc1[N+](=O)[O-]
active: [5]; [18] 73% | [5]; at 50.0 µM 85.3% | [6]; [18] 80% | [6]; at 50.0 µM 89.5% | [10]; [18] 70% | [10]; at 50.0 µM 72.9%
inactive: [12]; at 1.2 µM 8% | [12]; at 3.7 µM 25% | [12]; at 11.0 µM 28% | [12]; at 33.0 µM 60% | [12]; at 100.0 µM 23% | [13]; at 1.2 µM 10% | [13]; at 3.7 µM 6% | [13]; at 11.0 µM 18% | [13]; at 33.0 µM 19% | [13]; at 100.0 µM 7% | [14]; at 1.2 µM -23% | [14]; at 3.7 µM -33% | [14]; at 11.0 µM -31% | [14]; at 33.0 µM -23% | [14]; at 100.0 µM -22% | [15]; at 1.2 µM -1% | [15]; at 3.7 µM 0% | [15]; at 11.0 µM -11% | [15]; at 33.0 µM 25% | [15]; at 100.0 µM -2% | [16]; at 1.2 µM 14% | [16]; at 3.7 µM 12% | [16]; [17] -5% | [16]; at 11.0 µM 33% | [16]; at 33.0 µM 44% | [16]; [18] 26% | [16]; at 50.0 µM 63.4% | [16]; at 100.0 µM 15% | [1]; at 1.2 µM -7% | [1]; at 3.7 µM 0% | [1]; [17] -13% | [1]; at 11.0 µM -25% | [1]; at 33.0 µM 32% | [1]; [18] 15% | [1]; at 50.0 µM 51.8% | [1]; at 100.0 µM -2% | [2]; at 1.2 µM -11% | [2]; at 3.7 µM -18% | [2]; at 11.0 µM -24% | [2]; at 33.0 µM 29% | [2]; at 100.0 µM -2% | [3]; [17] -11% | [3]; [18] 35% | [3]; at 50.0 µM 47.7% | [4]; at 1.2 µM -11% | [4]; at 3.7 µM -3% | [4]; at 11.0 µM -4% | [4]; at 33.0 µM 30% | [4]; at 100.0 µM 2% | [5]; [17] 2% | [6]; at 1.2 µM -13% | [6]; at 3.7 µM -22% | [6]; [17] 4% | [6]; at 11.0 µM -17% | [6]; at 33.0 µM 32% | [6]; at 100.0 µM -9% | [8]; at 1.2 µM -27% | [8]; at 3.7 µM -28% | [8]; at 11.0 µM -16% | [8]; at 33.0 µM 31% | [8]; at 100.0 µM -6% | [9]; at 1.2 µM 3% | [9]; at 3.7 µM 10% | [9]; at 11.0 µM 16% | [9]; at 33.0 µM 30% | [9]; at 100.0 µM 6% | [10]; [17] 9% | [11]; at 1.2 µM -8% | [11]; at 3.7 µM -1% | [11]; at 11.0 µM 6% | [11]; at 33.0 µM 50% | [11]; at 100.0 µM 0%
